# Assays:
# Assay in all cases: DAPPL (digital affinity profiling via proximity ligation, sequencing); 10 mM Tris-HCl pH 7.5, 50 mM NaCl, 1 mM DTT, 4% glycerol, room temperature, 30 min; GST-TFs on glutathione beads, 16-mer random dsDNA library, 0.1% formaldehyde crosslink after washing; high values mean tight binding
# [1] = target: T1, FLI1 (Homo sapiens, UniProt Q01543 1-452); conditions: protein: recombinant; tags: N-terminal GST; dsDNA, one strand shown
# T1 sequence: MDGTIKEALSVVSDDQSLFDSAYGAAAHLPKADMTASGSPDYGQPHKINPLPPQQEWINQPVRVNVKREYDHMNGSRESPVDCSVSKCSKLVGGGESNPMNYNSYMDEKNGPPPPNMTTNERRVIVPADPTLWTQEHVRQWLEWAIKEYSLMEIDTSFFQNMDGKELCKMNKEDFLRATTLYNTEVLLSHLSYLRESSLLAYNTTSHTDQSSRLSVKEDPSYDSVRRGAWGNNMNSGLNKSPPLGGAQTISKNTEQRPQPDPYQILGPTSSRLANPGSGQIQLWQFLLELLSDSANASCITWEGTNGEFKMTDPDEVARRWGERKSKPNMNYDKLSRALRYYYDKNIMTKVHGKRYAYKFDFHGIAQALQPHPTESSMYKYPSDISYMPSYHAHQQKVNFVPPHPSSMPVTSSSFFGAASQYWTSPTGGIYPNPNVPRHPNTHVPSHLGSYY
# In short: (§1)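 Pools of DNA-barcoded human transcription factors, expressed in yeast as GST fusions on glutathione beads and combined with a tag-only sample, were incubated with 200 nmole of a 16-mer random double-stranded DNA library. Incubation took 30 min at room temperature in Tris/NaCl/DTT/glycerol buffer and was followed by washing, 0.1% formaldehyde crosslinking, proximity ligation (BsaI/T4 ligase, 1 h, 37 °C), PCR amplification and sequencing on an Illumina NextSeq500. Binding signal is the ratio of a hexamer's read frequency for a factor to its frequency for the tag-only sample.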
# [2] = target: T2, ELK1 (Homo sapiens, UniProt P19419 1-428); conditions: protein: recombinant; tags: N-terminal GST; dsDNA, one strand shown
# T2 sequence: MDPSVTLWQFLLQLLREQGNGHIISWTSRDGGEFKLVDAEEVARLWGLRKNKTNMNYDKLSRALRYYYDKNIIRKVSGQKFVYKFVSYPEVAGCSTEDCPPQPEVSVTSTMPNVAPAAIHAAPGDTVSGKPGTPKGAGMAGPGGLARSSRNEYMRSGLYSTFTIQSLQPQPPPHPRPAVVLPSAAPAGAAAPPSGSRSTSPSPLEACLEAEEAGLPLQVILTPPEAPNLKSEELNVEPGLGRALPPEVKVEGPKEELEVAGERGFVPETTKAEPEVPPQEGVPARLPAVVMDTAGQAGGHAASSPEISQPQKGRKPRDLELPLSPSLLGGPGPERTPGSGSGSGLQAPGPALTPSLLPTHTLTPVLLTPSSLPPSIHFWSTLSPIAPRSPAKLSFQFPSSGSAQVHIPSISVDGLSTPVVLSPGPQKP
# In short: as §1
# [3] = target: T3, GABPA (Homo sapiens, UniProt Q06546 1-454); conditions: protein: recombinant; tags: N-terminal GST; dsDNA, one strand shown
# T3 sequence: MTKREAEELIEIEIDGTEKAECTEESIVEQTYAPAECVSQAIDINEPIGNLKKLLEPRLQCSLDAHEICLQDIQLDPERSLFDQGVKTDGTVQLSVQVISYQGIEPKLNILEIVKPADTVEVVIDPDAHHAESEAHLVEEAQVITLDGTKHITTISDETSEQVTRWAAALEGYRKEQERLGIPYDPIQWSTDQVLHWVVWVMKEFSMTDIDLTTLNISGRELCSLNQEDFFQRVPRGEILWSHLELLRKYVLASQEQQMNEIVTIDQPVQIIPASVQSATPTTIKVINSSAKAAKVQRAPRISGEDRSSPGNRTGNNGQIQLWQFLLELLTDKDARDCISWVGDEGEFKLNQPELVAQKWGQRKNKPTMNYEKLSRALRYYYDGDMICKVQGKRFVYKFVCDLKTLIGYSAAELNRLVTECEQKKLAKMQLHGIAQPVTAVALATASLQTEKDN
# In short: as §1
# [4] = target: T4, ERG (Homo sapiens, UniProt P11308 1-479); conditions: protein: recombinant; tags: N-terminal GST; dsDNA, one strand shown
# T4 sequence: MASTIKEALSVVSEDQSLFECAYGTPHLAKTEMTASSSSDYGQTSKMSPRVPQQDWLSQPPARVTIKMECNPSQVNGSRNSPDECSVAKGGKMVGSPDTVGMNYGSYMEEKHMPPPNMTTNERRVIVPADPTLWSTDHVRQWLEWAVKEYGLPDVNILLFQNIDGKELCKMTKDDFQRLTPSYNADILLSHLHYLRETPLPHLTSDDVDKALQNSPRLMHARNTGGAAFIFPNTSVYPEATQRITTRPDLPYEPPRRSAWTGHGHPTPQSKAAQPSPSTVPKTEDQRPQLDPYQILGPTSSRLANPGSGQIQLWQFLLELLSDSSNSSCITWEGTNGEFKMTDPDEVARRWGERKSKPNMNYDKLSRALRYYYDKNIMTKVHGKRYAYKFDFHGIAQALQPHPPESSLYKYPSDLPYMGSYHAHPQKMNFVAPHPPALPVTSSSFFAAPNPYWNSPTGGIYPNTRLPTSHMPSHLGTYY
# In short: as §1
# [5] = target: ELF1 (Homo sapiens, UniProt P32519 1-619); conditions: protein: recombinant; tags: N-terminal GST; dsDNA, one strand shown
# Chain of ELF1 (P32519 whole entry): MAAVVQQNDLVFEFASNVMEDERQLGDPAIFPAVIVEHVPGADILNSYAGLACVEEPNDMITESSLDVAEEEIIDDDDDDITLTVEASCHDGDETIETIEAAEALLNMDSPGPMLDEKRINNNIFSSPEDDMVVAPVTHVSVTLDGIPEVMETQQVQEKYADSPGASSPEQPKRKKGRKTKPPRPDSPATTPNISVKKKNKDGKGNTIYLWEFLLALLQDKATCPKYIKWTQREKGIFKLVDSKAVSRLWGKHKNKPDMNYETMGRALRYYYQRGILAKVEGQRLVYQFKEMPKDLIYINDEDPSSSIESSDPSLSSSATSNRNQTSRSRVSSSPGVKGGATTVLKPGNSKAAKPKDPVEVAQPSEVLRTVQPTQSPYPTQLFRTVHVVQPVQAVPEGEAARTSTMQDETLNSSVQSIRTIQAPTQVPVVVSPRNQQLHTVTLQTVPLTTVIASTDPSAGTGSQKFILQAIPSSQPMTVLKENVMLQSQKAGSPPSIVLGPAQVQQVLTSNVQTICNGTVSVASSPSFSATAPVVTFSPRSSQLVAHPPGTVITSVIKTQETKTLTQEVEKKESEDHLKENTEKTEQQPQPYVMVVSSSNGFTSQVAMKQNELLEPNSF
# In short: as §1
# [6] = target: T5, EHF (Homo sapiens, UniProt Q9NZC4 1-300); conditions: protein: recombinant; tags: N-terminal GST; dsDNA, one strand shown
# T5 sequence: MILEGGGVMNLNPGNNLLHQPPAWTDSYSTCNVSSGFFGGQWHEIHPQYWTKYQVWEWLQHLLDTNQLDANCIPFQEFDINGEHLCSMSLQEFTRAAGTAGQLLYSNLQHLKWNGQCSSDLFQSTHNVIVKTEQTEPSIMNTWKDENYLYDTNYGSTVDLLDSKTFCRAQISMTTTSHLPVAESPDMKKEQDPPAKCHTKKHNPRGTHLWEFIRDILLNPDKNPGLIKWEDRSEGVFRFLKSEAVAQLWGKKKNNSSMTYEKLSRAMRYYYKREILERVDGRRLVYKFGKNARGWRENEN
# In short: as §1
# [7] = target: SPI1 (Homo sapiens, UniProt P17947 1-270); conditions: protein: recombinant; tags: N-terminal GST; dsDNA, one strand shown
# In short: as §1
# [8] = target: SPIB (Homo sapiens, UniProt Q01892 1-262); conditions: protein: recombinant; tags: N-terminal GST; dsDNA, one strand shown
# Chain of SPIB (Q01892 whole entry): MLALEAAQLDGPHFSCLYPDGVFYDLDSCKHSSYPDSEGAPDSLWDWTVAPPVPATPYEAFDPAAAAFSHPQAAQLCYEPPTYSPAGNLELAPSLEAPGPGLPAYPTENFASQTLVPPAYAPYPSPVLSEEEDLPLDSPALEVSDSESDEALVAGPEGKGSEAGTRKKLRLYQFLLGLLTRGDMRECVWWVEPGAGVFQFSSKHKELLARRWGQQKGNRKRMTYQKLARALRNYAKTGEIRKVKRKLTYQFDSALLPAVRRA
# In short: as §1
# [9] = target: T6, ELK3 (Homo sapiens, UniProt P41970 1-407); conditions: protein: recombinant; tags: N-terminal GST; dsDNA, one strand shown
# T6 sequence: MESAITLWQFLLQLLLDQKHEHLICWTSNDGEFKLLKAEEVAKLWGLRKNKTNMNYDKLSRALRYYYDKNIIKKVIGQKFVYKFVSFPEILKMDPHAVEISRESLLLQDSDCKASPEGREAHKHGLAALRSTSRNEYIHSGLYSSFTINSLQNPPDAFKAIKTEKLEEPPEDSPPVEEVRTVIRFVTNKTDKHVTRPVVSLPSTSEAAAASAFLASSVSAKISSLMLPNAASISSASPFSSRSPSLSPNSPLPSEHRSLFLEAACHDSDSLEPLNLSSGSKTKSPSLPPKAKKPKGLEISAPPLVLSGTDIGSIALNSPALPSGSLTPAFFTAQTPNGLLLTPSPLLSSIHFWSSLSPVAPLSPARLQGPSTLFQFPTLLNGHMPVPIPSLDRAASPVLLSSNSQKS
# In short: as §1
# [10] = target: T7, FEV (Homo sapiens, UniProt Q99581 1-238); conditions: protein: recombinant; tags: N-terminal GST; dsDNA, one strand shown
# T7 sequence: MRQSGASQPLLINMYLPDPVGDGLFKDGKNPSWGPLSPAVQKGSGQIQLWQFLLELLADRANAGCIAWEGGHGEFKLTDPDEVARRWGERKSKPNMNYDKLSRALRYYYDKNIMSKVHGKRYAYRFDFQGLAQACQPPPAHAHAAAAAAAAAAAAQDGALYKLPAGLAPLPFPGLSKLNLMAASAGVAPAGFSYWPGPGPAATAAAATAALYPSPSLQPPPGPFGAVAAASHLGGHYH
# In short: as §1
# [11] = target: ETV5 (Homo sapiens, UniProt P41161 1-510); conditions: protein: recombinant; tags: N-terminal GST; dsDNA, one strand shown
# Chain of ETV5 (P41161 whole entry): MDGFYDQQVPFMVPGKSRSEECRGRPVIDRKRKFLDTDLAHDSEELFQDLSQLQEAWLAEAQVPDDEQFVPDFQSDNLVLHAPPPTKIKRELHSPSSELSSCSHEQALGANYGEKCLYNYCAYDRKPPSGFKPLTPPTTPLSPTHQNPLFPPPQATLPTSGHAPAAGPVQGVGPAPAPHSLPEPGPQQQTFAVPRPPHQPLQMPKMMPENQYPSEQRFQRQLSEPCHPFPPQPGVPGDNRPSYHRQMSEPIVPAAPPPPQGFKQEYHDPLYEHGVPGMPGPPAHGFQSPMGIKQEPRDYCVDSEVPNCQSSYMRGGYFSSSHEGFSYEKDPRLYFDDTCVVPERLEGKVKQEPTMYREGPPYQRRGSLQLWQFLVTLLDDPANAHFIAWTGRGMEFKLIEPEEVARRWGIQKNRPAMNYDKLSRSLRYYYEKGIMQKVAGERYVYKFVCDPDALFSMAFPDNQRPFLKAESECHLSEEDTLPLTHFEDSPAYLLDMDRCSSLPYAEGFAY
# In short: as §1
# [12] = target: HSF1 (Homo sapiens, UniProt Q00613 1-529); conditions: protein: recombinant; tags: N-terminal GST; chain copies: 3; dsDNA, one strand shown
# Chain of HSF1 (Q00613 whole entry): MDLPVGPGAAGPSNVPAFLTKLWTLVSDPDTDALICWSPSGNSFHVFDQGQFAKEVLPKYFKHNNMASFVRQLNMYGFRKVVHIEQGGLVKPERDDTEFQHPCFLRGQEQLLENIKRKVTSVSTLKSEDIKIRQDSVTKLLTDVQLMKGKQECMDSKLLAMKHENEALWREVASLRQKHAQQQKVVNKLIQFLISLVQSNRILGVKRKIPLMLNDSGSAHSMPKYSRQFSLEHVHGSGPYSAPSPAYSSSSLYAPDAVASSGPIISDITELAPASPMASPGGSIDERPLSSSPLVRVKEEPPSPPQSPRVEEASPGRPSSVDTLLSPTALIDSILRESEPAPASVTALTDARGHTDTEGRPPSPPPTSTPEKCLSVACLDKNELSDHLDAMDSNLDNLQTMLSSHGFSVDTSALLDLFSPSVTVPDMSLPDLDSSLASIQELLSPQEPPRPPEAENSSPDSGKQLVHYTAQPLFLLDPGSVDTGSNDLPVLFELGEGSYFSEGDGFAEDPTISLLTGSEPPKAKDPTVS
# In short: as §1
# [13] = target: T8, SPIC (Homo sapiens, UniProt Q8N5J4 1-248); conditions: protein: recombinant; tags: N-terminal GST; dsDNA, one strand shown
# T8 sequence: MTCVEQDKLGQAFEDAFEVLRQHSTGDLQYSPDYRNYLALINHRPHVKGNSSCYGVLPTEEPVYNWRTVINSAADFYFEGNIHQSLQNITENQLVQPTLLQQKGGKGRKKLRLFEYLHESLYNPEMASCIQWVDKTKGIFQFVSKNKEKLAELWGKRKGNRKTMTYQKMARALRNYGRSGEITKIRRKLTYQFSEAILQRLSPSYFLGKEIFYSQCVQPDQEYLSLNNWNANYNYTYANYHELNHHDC
# In short: as §1
# [14] = target: ELF4 (Homo sapiens, UniProt Q99607 1-663); conditions: protein: recombinant; tags: N-terminal GST; dsDNA, one strand shown
# Chain of ELF4 (Q99607 whole entry): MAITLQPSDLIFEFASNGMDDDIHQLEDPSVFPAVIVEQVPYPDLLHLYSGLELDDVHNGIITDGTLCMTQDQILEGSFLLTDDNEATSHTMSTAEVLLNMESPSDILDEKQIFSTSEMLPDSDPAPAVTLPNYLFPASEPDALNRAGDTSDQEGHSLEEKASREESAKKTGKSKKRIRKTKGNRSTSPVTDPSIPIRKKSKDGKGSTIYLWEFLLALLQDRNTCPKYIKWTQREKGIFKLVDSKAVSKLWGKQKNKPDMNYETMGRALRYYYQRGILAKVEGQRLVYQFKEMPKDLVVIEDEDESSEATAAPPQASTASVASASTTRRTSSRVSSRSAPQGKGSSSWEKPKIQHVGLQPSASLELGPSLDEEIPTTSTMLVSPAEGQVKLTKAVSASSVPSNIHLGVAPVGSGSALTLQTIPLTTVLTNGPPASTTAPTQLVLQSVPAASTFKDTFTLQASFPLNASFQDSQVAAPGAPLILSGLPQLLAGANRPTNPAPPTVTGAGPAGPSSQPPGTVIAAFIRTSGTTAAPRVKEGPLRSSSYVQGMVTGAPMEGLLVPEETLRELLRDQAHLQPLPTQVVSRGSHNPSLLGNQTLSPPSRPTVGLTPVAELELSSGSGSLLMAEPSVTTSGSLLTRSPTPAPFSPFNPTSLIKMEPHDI
# In short: as §1
# [15] = target: T9, ELK4 (Homo sapiens, UniProt P28324-2 1-405); conditions: protein: recombinant; tags: N-terminal GST; dsDNA, one strand shown
# T9 sequence: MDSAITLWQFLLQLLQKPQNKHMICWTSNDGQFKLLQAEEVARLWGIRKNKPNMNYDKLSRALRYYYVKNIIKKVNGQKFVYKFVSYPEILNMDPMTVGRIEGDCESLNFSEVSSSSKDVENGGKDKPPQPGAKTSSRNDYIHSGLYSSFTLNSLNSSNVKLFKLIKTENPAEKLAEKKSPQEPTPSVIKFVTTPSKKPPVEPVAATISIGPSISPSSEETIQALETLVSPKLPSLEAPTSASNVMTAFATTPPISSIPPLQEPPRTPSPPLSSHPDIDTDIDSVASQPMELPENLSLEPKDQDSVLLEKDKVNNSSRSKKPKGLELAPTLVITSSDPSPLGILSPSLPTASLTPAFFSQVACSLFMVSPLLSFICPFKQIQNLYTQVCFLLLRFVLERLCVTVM
# In short: as §1
# [16] = target: T10, ETV2 (Homo sapiens, UniProt O00321 1-342); conditions: protein: recombinant; tags: N-terminal GST; dsDNA, one strand shown
# T10 sequence: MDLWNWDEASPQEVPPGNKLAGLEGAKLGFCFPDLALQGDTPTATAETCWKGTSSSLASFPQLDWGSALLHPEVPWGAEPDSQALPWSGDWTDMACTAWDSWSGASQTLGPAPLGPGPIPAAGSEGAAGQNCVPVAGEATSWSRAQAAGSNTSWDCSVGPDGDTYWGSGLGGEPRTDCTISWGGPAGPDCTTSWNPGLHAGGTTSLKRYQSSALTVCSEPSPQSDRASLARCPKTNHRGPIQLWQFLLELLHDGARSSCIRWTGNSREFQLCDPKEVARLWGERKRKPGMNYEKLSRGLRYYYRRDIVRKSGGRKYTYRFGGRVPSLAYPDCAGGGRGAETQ
# In short: as §1
# [17] = target: T11, ELF3 (Homo sapiens, UniProt P78545 1-371); conditions: protein: recombinant; tags: N-terminal GST; dsDNA, one strand shown
# T11 sequence: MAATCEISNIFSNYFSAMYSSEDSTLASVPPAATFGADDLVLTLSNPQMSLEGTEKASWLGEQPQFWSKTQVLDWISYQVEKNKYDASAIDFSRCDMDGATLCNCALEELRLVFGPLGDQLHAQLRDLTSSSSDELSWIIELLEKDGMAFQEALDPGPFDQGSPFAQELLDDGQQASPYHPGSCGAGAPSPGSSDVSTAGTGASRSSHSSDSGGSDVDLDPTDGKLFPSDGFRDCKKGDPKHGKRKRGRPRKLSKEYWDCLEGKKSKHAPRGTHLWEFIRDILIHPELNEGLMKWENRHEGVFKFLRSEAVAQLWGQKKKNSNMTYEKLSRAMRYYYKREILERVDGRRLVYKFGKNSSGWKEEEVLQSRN
# In short: as §1
# [18] = target: CRX (Homo sapiens, UniProt O43186 1-299); conditions: protein: recombinant; tags: N-terminal GST; dsDNA, one strand shown
# Chain of CRX (O43186 whole entry): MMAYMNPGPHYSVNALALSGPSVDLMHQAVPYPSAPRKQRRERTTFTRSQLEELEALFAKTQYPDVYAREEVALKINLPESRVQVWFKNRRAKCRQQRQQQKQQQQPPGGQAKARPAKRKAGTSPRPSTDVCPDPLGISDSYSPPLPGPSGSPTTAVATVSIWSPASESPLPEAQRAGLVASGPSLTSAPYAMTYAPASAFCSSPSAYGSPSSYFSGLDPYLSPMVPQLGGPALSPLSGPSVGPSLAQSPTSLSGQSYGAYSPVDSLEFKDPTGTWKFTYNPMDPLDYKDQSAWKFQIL
# In short: as §1
# [19] = target: ETV1 (Homo sapiens, UniProt P50549 1-477); conditions: protein: recombinant; tags: N-terminal GST; dsDNA, one strand shown
# Chain of ETV1 (P50549 whole entry): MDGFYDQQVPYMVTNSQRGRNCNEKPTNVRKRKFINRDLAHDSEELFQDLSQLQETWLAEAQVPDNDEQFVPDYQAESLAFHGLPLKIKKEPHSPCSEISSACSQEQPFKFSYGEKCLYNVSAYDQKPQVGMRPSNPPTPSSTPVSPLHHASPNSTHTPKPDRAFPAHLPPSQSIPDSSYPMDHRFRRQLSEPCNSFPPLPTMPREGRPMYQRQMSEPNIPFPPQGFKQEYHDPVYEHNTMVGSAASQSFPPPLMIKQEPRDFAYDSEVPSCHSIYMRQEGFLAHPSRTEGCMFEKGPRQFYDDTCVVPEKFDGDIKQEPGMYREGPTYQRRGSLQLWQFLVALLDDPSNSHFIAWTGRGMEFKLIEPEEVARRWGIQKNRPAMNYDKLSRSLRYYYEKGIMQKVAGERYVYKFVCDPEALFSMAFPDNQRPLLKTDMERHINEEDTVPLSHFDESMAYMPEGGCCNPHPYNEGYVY
# In short: as §1
sequence,measurement,setting,value
TCTACC,binding signal,[1],"1.54 fold enrichment (6-mer frequency, TF over GST control)"
same,binding signal,[2],"1.67 fold enrichment (6-mer frequency, TF over GST control)"
same,binding signal,[3],"1.58 fold enrichment (6-mer frequency, TF over GST control)"
same,binding signal,[4],"1.61 fold enrichment (6-mer frequency, TF over GST control)"
same,binding signal,[5],"1.59 fold enrichment (6-mer frequency, TF over GST control)"
same,binding signal,[6],"1.61 fold enrichment (6-mer frequency, TF over GST control)"
same,binding signal,[7],"1.54 fold enrichment (6-mer frequency, TF over GST control)"
same,binding signal,[8],"1.68 fold enrichment (6-mer frequency, TF over GST control)"
same,binding signal,[9],"1.43 fold enrichment (6-mer frequency, TF over GST control)"
same,binding signal,[10],"1.52 fold enrichment (6-mer frequency, TF over GST control)"
same,binding signal,[11],"1.52 fold enrichment (6-mer frequency, TF over GST control)"
same,binding signal,[12],"1.67 fold enrichment (6-mer frequency, TF over GST control)"
same,binding signal,[13],"1.53 fold enrichment (6-mer frequency, TF over GST control)"
same,binding signal,[14],"1.56 fold enrichment (6-mer frequency, TF over GST control)"
same,binding signal,[15],"1.48 fold enrichment (6-mer frequency, TF over GST control)"
same,binding signal,[16],"1.39 fold enrichment (6-mer frequency, TF over GST control)"
same,binding signal,[17],"1.53 fold enrichment (6-mer frequency, TF over GST control)"
same,binding signal,[18],"1.44 fold enrichment (6-mer frequency, TF over GST control)"
same,binding signal,[19],"1.57 fold enrichment (6-mer frequency, TF over GST control)"
